Laboratory results published in PubChem BioAssay AID1209 (Sanford-Burnham Center for Chemical Genomics, 2008).
The whole screen tested about 190,000 compounds, of which about 810 (0.43%) were called active. This is one part of a sample in which actives are shown more often than they occur. Cut-off read from the data, not from the text of the source: active = inhibition above about 50%; inactive = the rest.

biological target: Mannose-6-phosphate isomerase (Homo sapiens) (UniProt P34949); experiment: MPI enzyme activity inhibition – biochemical, fluorescence intensity, coupled assay, primary screen (AID 1209); conditions: purified PMI enzyme, at 20 µM, active compounds read high;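 note: plate controls were DMSO vehicle for no effect and wells lacking substrate for full effect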
Sequence (P34949 whole entry, looked up): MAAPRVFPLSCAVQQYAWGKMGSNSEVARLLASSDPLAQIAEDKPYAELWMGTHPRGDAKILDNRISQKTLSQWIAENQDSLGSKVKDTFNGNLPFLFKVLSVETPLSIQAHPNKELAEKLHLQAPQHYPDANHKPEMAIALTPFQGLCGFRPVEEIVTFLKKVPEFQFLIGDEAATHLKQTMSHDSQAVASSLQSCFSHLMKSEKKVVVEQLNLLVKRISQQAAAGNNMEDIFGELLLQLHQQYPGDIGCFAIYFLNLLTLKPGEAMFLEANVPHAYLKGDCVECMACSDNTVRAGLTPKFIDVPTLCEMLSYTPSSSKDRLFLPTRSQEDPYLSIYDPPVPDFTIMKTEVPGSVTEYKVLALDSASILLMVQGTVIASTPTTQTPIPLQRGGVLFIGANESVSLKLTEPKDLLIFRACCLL

inhibition, active:
COc1ccc(/C=C(\C#N)C(=O)OCCNC(=O)c2ccncc2)cc1 67.7%
COc1ccc(S(=O)(=O)Nc2cc(Sc3ncn[nH]3)c(O)c3ccccc23)cc1 98.7%
COc1ccc(N/C=C2\CCc3ccccc3C2=O)cc1 97.9%
CCc1c(C)sc(NC(=O)Cn2nc(C)c([N+](=O)[O-])c2C)c1C(N)=O 53.3%
CN(C(=S)Nc1ccc(SC(F)F)cc1)c1ccc(O)cc1 77.2%
Clc1cccc(Cl)c1CNc1ccc(N2CCCC2)cc1 87.2%
COc1ccc2sc(C)[n+](C)c2c1 84.3%
Nc1ccc(N2CCCCC2)cc1N1CCCCC1 61.7%
CCOC(=O)c1c2ccc(OCC(=O)NN)cc2n2ccccc12 81.3%
COc1cc(O)c(NC(C)=O)c2nonc12 64.6%
Oc1ccc(CNc2ccccc2)c2cccnc12 50.5%
Cc1ccc2c(c1)cc(CN(Cc1ccco1)S(=O)(=O)c1ccccc1)c1nnnn12 72.3%

inhibition, inactive:
CC1(C)C/C(=N\O)c2cc3c(nc2C1)CCCC3 -3%
CC(C)CC(C(=O)Nc1ccc2c(c1)OCCO2)N1C(=O)c2ccccc2C1=O (stereo not given) -13.9%
O=[N+]([O-])c1cc(S(=O)(=O)N2CCCC2)ccc1NCCc1ccccc1 4.4%
O=C(CCCc1nc2ccccc2s1)Nc1ccccc1 -15.5%
CCOC(=O)c1c(N)sn(-c2ccccc2)c1=S 14.9%
CC(=O)c1c(C)oc2c1C(=O)c1ccccc1C2=O 0.2%
Cc1ccc(OCC(=O)NCc2ccccc2)c([N+](=O)[O-])n1 20.4%
COc1ccc(-c2cc(C(=O)Nc3sc4c(c3C#N)CCCC4)c3ccccc3n2)cc1 7.1%
CCN(CC)CCOC(=O)c1c(C)oc2ccc(OC)cc12 -3.8%
COc1ccc(-c2csc(NC(=O)C3CC(=O)N(c4ccc5c(c4)OCCO5)C3)n2)cc1 (stereo not given) 5.8%
CCOC(=O)C1CCN(Cc2ccc(OC)c(C)c2OC)CC1 -4.3%
Cc1ccc(N2C(=O)C3Sc4[nH]c(=O)sc4C(c4ccccc4)C3C2=O)cc1 (stereo not given) 11.4%
O=C(c1ccc(OCC2CCCO2)cc1)N1CCc2ccccc2C1 (stereo not given) 2.4%
COCCNC(=S)NCCc1ccc(Cl)cc1Cl -1.5%
COc1cc(/C=N/Nc2ccc(C(F)(F)F)cn2)ccc1O 7.1%
CCCCc1nc2c(=O)[nH]c3ccccc3c2o1 0.8%
CCCOC(=O)c1c(N)sc(C(=O)OCC)c1C 2.1%
O=c1c2ccccc2sn1-c1ccc(S(=O)(=O)N2CCCC2)cc1 42.4%
CC(=O)Nc1ccc(C(=S)NCc2ccco2)cc1 9.7%
CCC(C(=O)NC1CCCCC1)N(Cc1cccs1)C(=O)c1snc(C(N)=O)c1N (stereo not given) 3.9%
CC(=O)Nc1nc(SCCCc2ccccc2)n[nH]1 -3.1%
CCC(CC)NC(=O)COC(=O)CCC(=O)c1cccs1 4.9%
Cc1cc(SCC(=O)N/N=C/c2ccc(O)cc2O)c(C)cc1Br -12.7%
NCc1oc(-c2ccccc2)cc1C(=O)O -55.4%
Cc1cc(O)cc(O[C@H]2OC(CO)[C@H](O)[C@@H](O)[C@H]2O)c1 (stereo not given in full) 1.9%
CCCCCNC(=O)c1ccc2c(=O)n(CCOC)c(=O)[nH]c2c1 -5.7%
CCc1ccc(Nc2cc(C)nc3nc(C)nn23)cc1 -5.4%
C=CCOC(=O)C1=C(C)NC(SCC(=O)NC(=O)OCC)=C(C#N)C1c1cccnc1 (stereo not given) -29.7%
Cc1nn(C)c(C)c1CS(=O)(=O)c1ccccc1 -8.9%
Clc1ccc(C2=CC(c3ccco3)n3ncnc3N2)cc1 (stereo not given) -12.4%
O=S(=O)(O/N=C1\CCCc2ccccc21)c1ccccc1 -1.2%
CC(C)c1ccc(O)c(NC(=S)NC(=O)CCc2ccccc2)c1 12.8%
COC(=O)CCC(=O)Nc1cc(S(=O)(=O)Nc2ccc(Cl)cc2)ccc1N1CCOCC1 21.8%
O=C(OCc1nnc(-c2ccccc2)o1)c1cc(F)c(F)cc1Cl 2.5%
Cc1nn(C)c(C)c1N1C(=O)c2cccc3c(Br)ccc(c23)C1=O -0.5%
Oc1c(/C=N/c2ncn[nH]2)ccc2ccccc12 14.9%
CCCCNC(=O)CSc1nc2ccccc2n1S(=O)(=O)c1ccc(Cl)cc1 -2.1%
CCCNC(=S)Nc1ccc2nc(-c3ccccn3)c(-c3ccccn3)nc2c1 26.5%
COCCNC(=O)c1ccc(CN2CCOCC2)cc1 -8.4%
Cc1ccc(C)n1-c1cccc(S(=O)(=O)N2CCOCC2)c1 -13.2%
COc1ccc(NC(=O)c2cccc(S(=O)(=O)Nc3ccc(Br)cc3)c2)cn1 12.5%
O=C(NNC(=S)Nc1ccc(Cl)cc1)c1cccs1 -1.6%
COc1cccc(CNC(=O)C(c2ccc(Cl)cc2)C(C)C)c1 (stereo not given) 10.2%
CC(=O)NC1=NN(C(C)=O)C(c2ccccc2)S1 (stereo not given) 10.4%
CC(=O)c1ccc(NC(=S)N2CCN(CCN3C(=O)c4cccc5cccc(c45)C3=O)CC2)cc1 10.7%
O=C(Nc1ccc(N2CCCC2)c(Cl)c1)c1ccccc1[N+](=O)[O-] -3.5%
CC(C)c1ccc(C2CC(=O)N3CN(C)CSC3=C2C#N)cc1 (stereo not given) 40.6%
Nc1nc(-c2ccccc2)c(-c2ccccc2)s1 -1.1%
Cc1cccc(C=Nc2ccc3c4c(cccc24)CC3)c1O 44.8%
COc1ccc(Cc2nnc(NC(=O)c3c(-c4ccccc4)noc3C)s2)cc1 12.3%
Cc1sc(NC(=O)c2ccccc2)c(C(=O)NCCN(C)C)c1C -8.6%
CCOc1cc(Cl)c(NC(C)=O)cc1OCC -3%
NS(=O)(=O)c1ccc(N/N=C/c2ccccc2Br)cc1 2%
